# Reference: the supplement of paper PMC8728848
# The sample as a whole holds a higher share of the strongest signals than the screen did.
# What was measured:
# Assay in all cases: glycan array binding signal (z-score within array); higher = stronger binding
# Settings in all cases: glycan notation: IUPAC condensed, linker removed
# [1] = target: Gal(b1-4)GlcNAc(b1-2)Man(a1-6)[GlcNAc(b1-2)Man(a1-3)]Man(b1-4)GlcNAc(b1-4)GlcNAc
# Outline: (§1)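 From the Consortium for Functional Glycomics database, 3228 arrays were curated, keeping only those whose protein sequence was available. Binding is given as a within-array Z-score averaged across arrays sharing a protein sequence and across linkers. Negative Z-scores can be read as non-binding.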
# [2] = target: Gal3S(b1-4)[Fuc(a1-3)]GlcNAc6S
# Outline: as §1
# Gal6S(b1-4)Glc6S = target: Gal6S(b1-4)Glc6S
# Outline: as §1
# [3] = target: GalNAc(a1-3)GalNAc(a1-3)Gal(a1-4)Gal(b1-4)GlcNAc
# Outline: as §1
# [4] = target: GalNAc(b1-3)Gal(a1-6)Gal(b1-4)Glc
# Outline: as §1
# Glc(a1-6)Glc(a1-6)Glc = target: Glc(a1-6)Glc(a1-6)Glc
# Outline: as §1
# [5] = target: GlcNAc(b1-2)Gal(b1-3)GalNAc
# Outline: as §1
# [6] = target: GlcNAc(b1-3)Gal(b1-4)GlcNAc(b1-2)Man(a1-3)[GlcNAc(b1-3)Gal(b1-4)GlcNAc(b1-2)Man(a1-6)]Man(b1-4)GlcNAc(b1-4)GlcNAc
# Outline: as §1
# [7] = target: GlcNAc(b1-3)[GlcNAc(b1-6)]Gal(b1-4)GlcNAc
# Outline: as §1
# [8] = target: GlcNAc(b1-3)[GlcNAc(b1-6)]GalNAc
# Outline: as §1
# Kdn(a2-3)Gal(b1-3)GlcNAc = target: Kdn(a2-3)Gal(b1-3)GlcNAc
# Outline: as §1
# [9] = target: Man(a1-2)Man(a1-2)Man(a1-3)[Man(a1-2)Man(a1-3)[Man(a1-2)Man(a1-6)]Man(a1-6)]Man(b1-4)GlcNAc(b1-4)GlcNAc
# Outline: as §1
# [10] = target: Man(a1-2)Man(a1-3)[Man(a1-2)Man(a1-6)]Man(a1-6)[Man(a1-2)Man(a1-2)Man(a1-3)]Man
# Outline: as §1
# [11] = target: Man(a1-3)[Man(a1-6)]Man(a1-6)[Man(a1-3)]Man
# Outline: as §1
# [12] = target: Neu5Ac(a2-3)Gal(b1-3)GlcNAc(b1-3)Gal(b1-4)GlcNAc
# Outline: as §1
# [13] = target: Neu5Ac(a2-3)Gal(b1-3)[Neu5Ac(a2-3)Gal(b1-4)]GlcNAc
# Outline: as §1
# [14] = target: Neu5Ac(a2-3)Gal(b1-4)GlcNAc(b1-2)Man(a1-3)[Neu5Ac(a2-6)Gal(b1-4)GlcNAc(b1-2)Man(a1-6)]Man(b1-4)GlcNAc(b1-4)GlcNAc
# Outline: as §1
# [15] = target: Neu5Ac(a2-3)Gal(b1-4)GlcNAc(b1-3)GalNAc
# Outline: as §1
# [16] = target: Neu5Ac(a2-3)Gal(b1-4)GlcNAc(b1-6)GalNAc
# Outline: as §1
# [17] = target: Neu5Ac(a2-6)Gal(b1-4)GlcNAc(b1-2)Man(a1-3)Man(b1-4)GlcNAc(b1-4)GlcNAc
# Outline: as §1
# [18] = target: Neu5Ac(a2-6)Gal(b1-4)GlcNAc(b1-2)Man(a1-3)[Man(a1-6)]Man(b1-4)GlcNAc(b1-4)GlcNAc
# Outline: as §1
# [19] = target: Neu5Ac(a2-6)Gal(b1-4)GlcNAc(b1-3)Gal(b1-4)GlcNAc(b1-6)[Gal(b1-3)]GalNAc
# Outline: as §1
# [20] = target: Neu5Ac(a2-6)Gal(b1-4)GlcNAc(b1-3)GalNAc
# Outline: as §1
# [21] = target: Neu5Ac(a2-8)Neu5Ac(a2-3)[GalNAc(b1-4)]Gal(b1-4)Glc
# Outline: as §1
# [22] = target: Neu5Ac9Ac(a2-6)Gal(b1-4)GlcNAc
# Outline: as §1
# [23] = target: Neu5Gc(a2-8)Neu5Gc(a2-3)Gal(b1-4)GlcNAc
# Outline: as §1
# [24] = target: Neu5Gc(b2-6)Gal(b1-4)GlcNAc
# Outline: as §1
binder,measurement,setting,value
"UEA-I (Ulex europaeus), P22972 (protein) SDDLSFKFKNFSQNGKDLSFQGDASVIETGVLQLNKVGNNLPDETGGIARYIAPIHIWNCNTGEVASFITSFSFFMETSANPKAATDGLTFFLAPPDSPLRRAGGYFGLFEDTKDNDSSYQTVAVEFDTIGSPVNFDDPGFPHIGIDVNRVKSINAERWNKRYGLNNVANVEIIYEASSKTLTASLTYPSDQTSISVTSIVDLKEILPEWVSVGFSGGTYIGRQATHEVLNWYFTSNLINTNS",glycan array binding signal (z-score),[1],-0.155
same,glycan array binding signal (z-score),[2],-0.212
same,glycan array binding signal (z-score),Gal6S(b1-4)Glc6S,-0.098
same,glycan array binding signal (z-score),[3],-0.179
same,glycan array binding signal (z-score),[4],-0.21
same,glycan array binding signal (z-score),Glc(a1-6)Glc(a1-6)Glc,-0.204
same,glycan array binding signal (z-score),[5],-0.195
same,glycan array binding signal (z-score),[6],-0.128
same,glycan array binding signal (z-score),[7],-0.266
same,glycan array binding signal (z-score),[8],-0.17
same,glycan array binding signal (z-score),Kdn(a2-3)Gal(b1-3)GlcNAc,-0.222
same,glycan array binding signal (z-score),[9],-0.378
same,glycan array binding signal (z-score),[10],-0.191
same,glycan array binding signal (z-score),[11],-0.125
same,glycan array binding signal (z-score),[12],-0.274
same,glycan array binding signal (z-score),[13],-0.122
same,glycan array binding signal (z-score),[14],-0.209
same,glycan array binding signal (z-score),[15],-0.22
same,glycan array binding signal (z-score),[16],-0.243
same,glycan array binding signal (z-score),[17],-0.227
same,glycan array binding signal (z-score),[18],-0.216
same,glycan array binding signal (z-score),[19],-0.032
same,glycan array binding signal (z-score),[20],-0.148
same,glycan array binding signal (z-score),[21],-0.259
same,glycan array binding signal (z-score),[22],-0.244
same,glycan array binding signal (z-score),[23],-0.238
same,glycan array binding signal (z-score),[24],-0.1
